Test results reported in PubChem BioAssay AID1619 (SRMLSC, 2009).
About 830 (0.38%) of roughly 220,000 compounds were called active. The list is a sample of the results. Measured potencies and affinities stand elsewhere. Unmarked numbers belong to inactive results.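 How the source made its calls: active means compound inhibiting the enzyme by more than half at any dose during confirmatory dose-response retesting; inconclusive means strong single-dose inhibitors picked by rank but not retested; inactive means the rest.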 Residues, ends and D or L forms follow the SMILES beside them. *: point of attachment. Boc = CC(C)(C)OC(=O)*

Each molecule was assayed against Leucine aminopeptidase (Plasmodium falciparum (isolate 3D7)) (UniProt Q8IL11) (assay: P. falciparum M17LAP inhibitors, primary screen, biochemical, fluorogenic H-Leu-NHMec substrate, 1536-well (AID 1619;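 further: plate controls were full reaction with DMSO carrier for no effect and no enzyme background for full effect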)). Settings: recombinant M17LAP, H-Leu-NHMec fluorogenic kinetic assay; at 30 µM; active compounds read high.
Leucine aminopeptidase (Plasmodium falciparum (isolate 3D7)), sequence (Q8IL11 whole entry, looked up): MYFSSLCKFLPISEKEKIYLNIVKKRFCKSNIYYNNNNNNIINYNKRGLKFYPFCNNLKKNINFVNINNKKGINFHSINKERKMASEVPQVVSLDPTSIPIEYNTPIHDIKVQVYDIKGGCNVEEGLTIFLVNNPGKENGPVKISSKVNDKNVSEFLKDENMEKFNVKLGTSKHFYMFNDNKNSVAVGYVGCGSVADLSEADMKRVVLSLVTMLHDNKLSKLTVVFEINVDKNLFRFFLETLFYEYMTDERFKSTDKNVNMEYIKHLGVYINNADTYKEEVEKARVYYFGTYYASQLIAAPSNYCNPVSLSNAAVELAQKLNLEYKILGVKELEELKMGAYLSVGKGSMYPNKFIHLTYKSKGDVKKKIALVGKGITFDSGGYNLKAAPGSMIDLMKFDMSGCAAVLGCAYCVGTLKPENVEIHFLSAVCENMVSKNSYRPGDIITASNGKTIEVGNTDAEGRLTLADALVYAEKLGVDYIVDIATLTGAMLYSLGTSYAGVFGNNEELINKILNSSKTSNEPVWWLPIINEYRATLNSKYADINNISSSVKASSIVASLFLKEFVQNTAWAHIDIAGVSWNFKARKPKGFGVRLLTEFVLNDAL

Row | SMILES | inhibition [%]
1 | Cc1ccc(C(=O)c2cn[nH]c2-c2ccccc2O)cc1 | 44.9
2 | CCOC(=O)C1(C(=O)OCC)C(c2ccccc2)CC(O)N1C(C)=O (configuration not stated) | 1.54
3 | NC(=O)c1ccc(NC(=O)c2ccccc2S(=O)(=O)c2ccccc2[N+](=O)[O-])cc1 | 9.64
4 | COC(=O)N/N=C(\CCC(=O)O)c1cccs1 | 6.69
5 | O=C(O)CC/C(=N\NC(=O)c1ccccc1)c1cccs1 | 18.4
6 | Brc1ccc(/C=N/Nc2ncnc3c2cnn3Cc2ccccc2)cc1 | -4.47
7 | CC(C)c1nc(SCC(=O)Nc2ccc([N+](=O)[O-])cc2Br)n[nH]1 | 6
8 | Cc1nnc(SCC(=O)c2ccc(C(C)C)cc2)s1 | -0.89
9 | COc1ccccc1NC(=O)CSc1ncn(-c2ccccc2)n1 | 5.61
10 | CC(C)c1ccc(C(=O)CSc2n[nH]c(-c3ccncc3)n2)cc1 | 6.54
11 | COc1ccccc1NC(=O)CSc1nc(N)cc(N)n1 | 10.8
12 | O=C(CSc1ccccc1)Nc1ccccc1C(=O)O | 18.8
13 | NC(=O)SCC(=O)Nc1ccccc1C(=O)O | 9.51
14 | Nc1nc(SCC(=O)Nc2ccc([N+](=O)[O-])cc2Br)n[nH]1 | 10.2
15 | Cc1cc(C)cc(N2C(=O)CC(N(C(=O)c3ccco3)c3cc(C)cc(C)c3)C2=O)c1 (configuration not stated) | 3.47
16 | CC(C)c1ccc(Nc2ncccc2C(=O)O)cc1 | 13.8
17 | CC1CN(Cc2ccc(C#N)cc2Cl)CC(C)O1 (configuration not stated) | -2.17
18 | C/C(CCN1CCc2nc(-c3ccccc3)c(-c3ccccc3)cc2C1)=N\O[C@H](C)c1cn([C@H](CO)Cc2ccccc2)nn1 | 12.6
19 | Cc1oc(C)c(C(N)=O)c1C(N)=O | -4.4
20 | COc1ccccc1N1CCN(C(=O)CSc2nc(N)cc(=O)[nH]2)CC1 | -20.8
21 | COc1ccccc1NC(=O)CSc1nccc(=O)[nH]1 | 28.1
22 | COc1ccccc1N1CCN(C(=O)CSc2nc(C)cc(=O)[nH]2)CC1 | 12.1
23 | Cc1cc(C)nc(SCC(=O)Nc2ccc(S(=O)(=O)N3CCCCC3)cc2)n1 | -1.67
24 | O=C(CSc1ncccn1)Nc1ncc(C(F)(F)F)cc1Cl | -4.61
25 | COc1ccc(NC(=O)CSc2nc(O)cc(=O)[nH]2)c(OC)c1 | 14.7

Row | SMILES | inhibition [%]
26 | Nc1nc(SCC(=O)Nc2ncc(C(F)(F)F)cc2Cl)n[nH]1 | 1.49
27 | O=C(CSc1ncccn1)Nc1ccc(S(=O)(=O)N2CCCCC2)cc1 | -1.15
28 | CC1=C(C(=O)OCc2ccccc2)C(c2ccoc2)C(C#N)=C(N)O1 (configuration not stated) | 5.93
29 | CC(NC(=O)C(=O)N/N=C\c1ccc([N+](=O)[O-])cc1)c1ccccc1 (configuration not stated) | 9.58
30 | CCOC(=O)/C(=C\c1cccnc1)C(=O)c1cc(C(C)=O)c(Nc2ccccc2)s1 | -7.24
31 | Cc1ccc(NC(=O)COC(=O)Cc2csc(-c3ccc(Cl)cc3)n2)cc1C | 5.09
32 | CCOC(=O)N1CCC(N(C(=O)Nc2cccc(OC)c2)C(C)CC)CC1 (configuration not stated) | 7.02
33 | CCN(CC)CCN1C(=O)C(=O)/C(=C(/O)c2ccncc2)C1c1ccccc1 (configuration not stated) | 45.4
34 | CCC1CCCCN1S(=O)(=O)c1ccc(NC(=O)CSc2ncccc2C(=O)O)cc1 (configuration not stated) | -3.83
35 | Nc1cc(=O)[nH]c(SCC(=O)Nc2nnc(-c3ccccc3)s2)n1 | 34.9
36 | O=C(CSc1nc(-c2ccccc2)c(-c2ccccc2)o1)Nc1nnc(-c2ccccc2)s1 | 5.34
37 | CC1CCN(S(=O)(=O)c2ccc(NC(=O)Cc3ccccc3)cc2)CC1 | 2.2
38 | CC(=O)N1c2ccccc2C(=O)C1N1CCCCC1 (configuration not stated) | 7.9
39 | CCn1c(SCC(=O)c2[nH]c(C)c(C(C)=O)c2C)nnc1-c1cccs1 | 12.2
40 | CC(C)CCNC(=O)C1CC(c2cccc([N+](=O)[O-])c2)=NO1 (configuration not stated) | 3.11
41 | O=C(CC12CC3CC(C1)CC(CC(=O)N1CCCC1)(C3)C2)N1CCCC1 | 1.98
42 | NC(=O)CC[C@H](NC(=O)c1ccc(F)cc1)C(=O)OCC(=O)Nc1ccc(N2CCOCC2)cc1 | -1.82
43 | C=C(C)c1cccc(C(C)(C)NC(=O)NCc2ccncc2)c1 | 5.4
44 | Fc1ccccc1-c1[nH]ncc1-c1nnnn1-c1ccccc1 | 6.84
45 | COc1ccc(N2CCN(c3oc(-c4ccccc4OC)nc3C#N)CC2)cc1 | 0.71
46 | CCOC(=O)N1CCN(c2cc(C)c(C(C)=O)cc2F)CC1 | 14.4
47 | O=C(CN1C(=O)C2C3CC(C(Br)C3Br)C2C1=O)N1CCN(Cc2ccccc2)CC1 (configuration not stated) | -4.45
48 | O=C(CN1C(=O)C2C3c4ccccc4C(c4ccccc43)C2C1=O)N1CCOCC1 (configuration not stated) | 4.26
49 | CCCCOCCCNC(=O)CC(C)c1ccccc1 (configuration not stated) | 1.77
50 | CCOC(=O)N1CCN(C(=O)c2ccc3c(=O)n(Cc4ccc(Cl)cc4)c(=S)[nH]c3c2)CC1 | -6.9

Row | SMILES | inhibition [%]
51 | CCCCn1c(=S)[nH]c2c(oc3ccc(Cl)cc32)c1=O | 21.5
52 | O=C(COC(=O)/C=C/c1ccc(Cl)cc1Cl)NCCC1=CCCCC1 | 3.27
53 | O=c1cc(CSc2nnc(Nc3ccccc3)s2)nc2sccn12 | 24.3
54 | Cc1ccccc1Nc1nnc(SCc2cc(=O)n3ccsc3n2)s1 | 28.1
55 | C/C(=C\C(=O)O)C12CC3CC(CC(C3)C1)C2 | 11.6
56 | COc1ccc(NC(=O)/C=C/c2c(Cl)nc3ccccn23)cc1 | -6.42
57 | CCC(C)[C@H](NC(=O)Nc1ccc(S(N)(=O)=O)cc1)C(=O)O (some centres not stated) | 4.8
58 | CCc1ccccc1NC(=O)N[C@H](C(=O)O)C(C)CC (some centres not stated) | 23.6
59 | CC(C)C[C@H](NC(=O)Nc1ccc(Oc2ccccc2)cc1)C(=O)O | 38.9
60 | COC(=O)[C@H](C)NC(=O)Nc1ccc(Oc2ccccc2)cc1 | -1.77
61 | CCc1c(C)sc2nc3c(C(=O)N4CCOCC4)cc(C(=O)c4ccccc4O)cn3c(=O)c12 | 5.44
62 | Cc1noc(C)c1C1(O)CCCCCCCCCCC1 | 0.02
63 | CSc1nc2ccccc2s1 | 13.1
64 | CCC1CSC(Nc2ccc(C(=O)/C=C/c3ccc(Br)cc3)cc2)=N1 (configuration not stated) | 15.6
65 | CSc1ncc(Cl)c(C(=O)Nc2nnc(SC)s2)n1 | 13.3
66 | CSc1ncc(Cl)c(C(=O)Nc2nnc(SC/C=C/c3ccccc3)s2)n1 | 29.5
67 | C=CCSc1nnc(NC(=O)c2ccc(Cl)nc2)s1 | 9.37
68 | CCSc1ncc(Cl)c(C(=O)Nc2ccccc2)n1 | -6.07
69 | O=C(CCn1cnc2ccccc21)N/N=C/c1ccccc1O | -4.46
70 | CCOC(=O)CSc1nc(C(C)(C)C)nc2ccccc12 | -0.8
71 | Cc1cc(C)c2c(=O)n(CC(=O)Nc3cccc(F)c3)sc2n1 | -3.07
72 | CC1(C(=O)Nc2nnc(SCc3ccccc3)s2)Cc2ccccc2C(=O)O1 (configuration not stated) | 45.4
73 | CC1(C(=O)Nc2nnc(C(C)(C)C)s2)Cc2ccccc2C(=O)O1 (configuration not stated) | 48.3
74 | Cc1ccc(-c2noc(CNCCCN(C)C)n2)cc1 | 2.07
75 | Cn1c(=O)c2c(SCC(=O)N3CCOCC3)nc(C3CCCCC3)nc2n(C)c1=O | -15.2

Row | SMILES | inhibition [%]
76 | O=C(Cc1ccc(-c2ccccc2)cc1)NCc1ccccc1 | -2.44
77 | O=C(Cc1csc(NC(=O)c2ccccc2)n1)NO | 28.3
78 | CS(=O)(=O)N(CC(=O)N1CCOCC1)Cc1ccc(Cl)cc1 | -4.28
79 | CN(C)CC(=O)c1ccc(-c2ccccc2)cc1 | 68.2
80 | CCC(=O)c1ccc(-c2ccccc2)cc1 | -6.48
81 | CC(C)(C)OC(=O)N1CCCC1C(=O)NC(Cc1ccccc1)C(=O)O (stereo not drawn) (Boc-Pro-Phe-OH; configuration not given here) | 9.76
82 | CC(C)C(NC(=O)OC(C)(C)C)C(=O)N1CCCC1C(=O)NC(Cc1ccccc1)C(N)=O (stereo not drawn) (Boc-Val-Pro-Phe-NH2; configuration not given here) | 17.4
83 | Cc1nn(-c2ccc(F)cc2)c(Cl)c1/C=C/C(=O)OCC(=O)Nc1ccc(F)cc1F | 0.75
84 | O=C(c1ccccc1)c1ncc(C(F)(F)F)cc1Cl | -12.8
85 | O=C(O)CCCCCn1c(SCC(=O)N2CCCC2)nc2ccsc2c1=O | 14.5
86 | CCCCn1c(SCC(=O)c2ccc(O)c(O)c2)nc2ccsc2c1=O | 19.5
87 | CNc1nc(Oc2ccc(C(=O)OC)cc2)nc(SC)n1 | -13.4
88 | Cn1cc(Cl)c(-c2n[nH]c(=S)n2-c2ccccc2)n1 | 8.04
89 | CCOC(=O)c1c(NC(=O)CSc2nc3ccccc3c(=O)n2-c2ccccc2)sc(C(C)=O)c1C | -1.44
90 | O=C(c1cnn(C(=O)COc2ccccc2F)c1)c1cc(F)ccc1O | 1.06
91 | Cc1ccc(O)c(C(=O)c2cnn(C(=O)Cc3csc(C)n3)c2)c1 | -1.8
92 | O=C(Cn1cnc2ccccc2c1=O)c1ccc(Cl)cc1 | 1.39
93 | COc1ccc(N(C(=O)C(C)C)S(=O)(=O)c2ccc(Cl)cc2)cc1 | -1.25
94 | CCn1c(COc2ccc(C)cc2)nnc1SCC(=O)NCc1ccco1 | 6.34
95 | CCOc1ccc(Nc2nc(Cc3nnc(SCC(N)=O)o3)cs2)cc1 | 27.7
96 | CCn1c(CNc2nc(-c3ccccc3)cs2)nnc1SCC(=O)NCc1ccco1 | -5.1
97 | CCOc1ccc(Nc2nc(Cc3nnc(SCC(=O)c4ccc(C)cc4)o3)cs2)cc1 | 27.5
